Each structure is given as a SMILES string. In all, about 220,000 compounds went through this assay and about 910 (0.41%) were called active. The full list was thinned out, with actives kept by preference. Results with a measured potency or affinity are listed apart. Unmarked numbers belong to inactive results.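 The calls were made as follows: active = primary inhibition above the hit cutoff, then over 50% inhibition at one or more dose response concentrations (cut at about 23% in these data, passing the limit was not always enough); inconclusive = conflicting primary data, or primary hits not chosen for dose response; inactive = low primary inhibition, or under 50% at every dose.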

The inhibition is the relative decrease from the control value, in per cent.

The assay addresses Aminopeptidase N (Plasmodium falciparum (isolate 3D7)) (UniProt O96935). Put plainly: P. falciparum M1AAP inhibitors, biochemical, fluorogenic H-Leu-NHMec substrate, 1536-well (AID 1445).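 Also: plate controls were DMSO full reaction for no effect and no enzyme background for full effect.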 Conditions: recombinant M1AAP, H-Leu-NHMec fluorogenic kinetic assay.
The mark [1] stands for this setting: at 30 µM, active compounds read high unless noted.

Sequence of Aminopeptidase N (Plasmodium falciparum (isolate 3D7)) (O96935 whole entry, looked up): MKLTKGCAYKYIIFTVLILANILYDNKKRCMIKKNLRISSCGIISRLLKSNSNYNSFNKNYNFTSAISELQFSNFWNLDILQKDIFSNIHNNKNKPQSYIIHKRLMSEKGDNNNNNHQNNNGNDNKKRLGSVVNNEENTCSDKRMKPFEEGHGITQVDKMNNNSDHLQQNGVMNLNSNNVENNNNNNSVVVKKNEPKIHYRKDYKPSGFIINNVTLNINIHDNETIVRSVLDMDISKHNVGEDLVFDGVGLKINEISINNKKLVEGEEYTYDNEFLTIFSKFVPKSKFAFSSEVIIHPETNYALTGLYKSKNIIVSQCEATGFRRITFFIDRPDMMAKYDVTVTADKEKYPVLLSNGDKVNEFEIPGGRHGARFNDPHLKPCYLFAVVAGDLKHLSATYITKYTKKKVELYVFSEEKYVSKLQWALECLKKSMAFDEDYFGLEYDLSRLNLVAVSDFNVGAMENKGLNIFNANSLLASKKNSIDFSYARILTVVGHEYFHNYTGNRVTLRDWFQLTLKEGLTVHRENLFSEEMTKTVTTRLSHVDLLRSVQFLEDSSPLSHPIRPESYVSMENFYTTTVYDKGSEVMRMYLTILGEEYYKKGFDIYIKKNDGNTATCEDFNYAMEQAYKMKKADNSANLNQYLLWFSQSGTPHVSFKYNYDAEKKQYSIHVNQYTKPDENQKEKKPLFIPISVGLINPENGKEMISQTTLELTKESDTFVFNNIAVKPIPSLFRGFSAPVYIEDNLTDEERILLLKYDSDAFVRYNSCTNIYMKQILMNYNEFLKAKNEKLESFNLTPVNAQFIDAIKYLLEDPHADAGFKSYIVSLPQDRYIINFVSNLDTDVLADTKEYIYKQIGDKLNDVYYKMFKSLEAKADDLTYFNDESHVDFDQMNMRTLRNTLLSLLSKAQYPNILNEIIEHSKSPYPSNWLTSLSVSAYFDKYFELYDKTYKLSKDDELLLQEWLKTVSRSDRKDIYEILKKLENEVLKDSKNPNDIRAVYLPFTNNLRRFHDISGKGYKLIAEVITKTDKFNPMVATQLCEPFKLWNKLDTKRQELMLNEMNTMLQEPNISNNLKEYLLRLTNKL

For the compound `O=C(Nc1ccc(Cl)c(Cl)c1)C1CC(=O)N(c2ccc(Br)cc2)C1` (stereo not drawn), the inhibition under setting [1] was -1.64%.

For `COc1ccc(NC(=O)c2oc3ccccc3c2NC(=O)c2ccc3c(c2)OCO3)cc1`, the inhibition under setting [1] was 2.18%.

`Cc1cc(C)n(-c2ccc(C(=O)OCC(=O)c3c(N)n(C)c(=O)n(C)c3=O)cc2)n1`: the inhibition under setting [1] was 4.93%.

As to `CCc1cc2c(CN3CCN(CCO)CC3)cc(=O)oc2cc1O`, the inhibition under setting [1] is 11.5%.

As for `O=C(NC(NC(=S)Nc1ccc(Cl)c(Cl)c1)C(Cl)(Cl)Cl)c1ccco1` (stereo not drawn), under setting [1], the inhibition was 9.33%.

`O=C(C=C1CCN(c2ncc(C(F)(F)F)cc2Cl)CC1)NNC(=O)Nc1ccc(Cl)cc1`: the inhibition under setting [1] was 1.48%.

`CCOC(=O)c1[nH]cnc1C(=O)Nc1ccccc1`: the inhibition under setting [1] is 19.7%.

`COc1ccc(N2CCN(Cc3cc(=O)oc4cc(-c5ccccc5)c(O)cc34)CC2)cc1`: the inhibition under setting [1] is -0.12%.

On to `CC(=O)c1sc(NC(=O)CCCOc2ccc(Cl)cc2)nc1C`, for which, under setting [1], the inhibition was -3.27%.

For the compound `CCn1c(C)cc(/C=C2\SC(=O)N(CC(=O)Nc3ccc(C)c(C)c3)C2=O)c1C`, under setting [1], the inhibition was 2.14%.

For `N=c1c(C(=O)NCc2ccco2)cc2c(=O)n3ccccc3nc2n1CCc1ccccc1`, the inhibition under setting [1] was 9.03%.

Take `Cc1onc(-c2ccncc2)c1C(=O)O`: the inhibition under setting [1] is 0.4%.

Turning to `O=C(CN(c1ccccc1)S(=O)(=O)c1ccccc1)NCCSc1nc2ccccc2s1`, the inhibition under setting [1] was 4.5%.

With `NC(=O)c1cccc(CC(=O)c2ccccc2)c1`, the inhibition under setting [1] is 8.26%.

For `O=C(c1ccco1)N1CCN(Cc2cccnc2)CC1`, the inhibition under setting [1] was 3.43%.

As to `O=C(CSc1nnc(-c2ccc(Cl)cc2)n1Cc1ccco1)Nc1ccc2c(c1)OCCO2`, the inhibition under setting [1] was 6.61%.

Take `Cc1cc(C(=O)Nc2sc3c(c2C#N)CCCC3)no1`: the inhibition under setting [1] is 8.77%.

Take `N#C/C(=C\c1ccc(O)cc1)c1nc2ccccc2o1`: the inhibition under setting [1] was 7.39%.

On to `CCOC(=O)N1CCN(C(=O)c2ccc3c(c2)ncn3C2CCCC2)CC1`, for which the inhibition under setting [1] is 2.32%.

For the compound `CC1(C)COC(c2coc3ccccc3c2=O)OC1`, the inhibition under setting [1] is 2.08%.

As to `CCOCCCn1c(=S)[nH]c2cc(C(=O)NCCCN(CC)CC)ccc2c1=O`, the inhibition under setting [1] was 12.3%.

On to `Cc1cnc(NC(=O)CSc2nnc(C)n2N)s1`, for which the inhibition under setting [1] is 2.39%.

Consider `O=C(O)c1c2c(nc3ccc(S(=O)(=O)N4CCC(C(=O)NC5CCCC5)CC4)cc13)CCCCC2`, for which the inhibition under setting [1] was 26.5% (active).

With `Cc1cccc(C)c1OCC(=O)Nc1cccc(-c2nnc(-c3ccccc3)o2)c1`, under setting [1], the inhibition is 1.97%.

For the compound `CC(=O)N1CCN(Cc2nc3cc(NC(=O)c4cccc(Br)c4)ccc3n2C)CC1`, the inhibition under setting [1] was 4.84%.

As for `COc1ccc(Nc2nc(C(=O)N(CCO)Cc3ccccc3)cs2)cc1`, the inhibition under setting [1] was 0.85%.

As for `Cc1ccc(NC(=O)CC2NCCN(Cc3ccccc3)C2=O)cc1` (stereo not drawn), the inhibition under setting [1] was 8.69%.

Regarding `Cc1ccc(N(CC(=O)NN=C2CCN(C)CC2)S(=O)(=O)c2ccccc2)c(C)c1`, the inhibition under setting [1] was -0.06%.

As to `O=C(Cn1cnc([N+](=O)[O-])n1)N/N=C/c1ccc2ccccc2c1`, the inhibition under setting [1] was 10.2%.

`CCOC(=O)N1CCN(c2c(NCCCN(C)c3ccccc3)c(=O)c2=O)CC1`: the inhibition under setting [1] is 6.93%.

As to `CCCc1nnc(NC(=O)Cn2c(=O)oc3ccccc32)s1`, under setting [1], the inhibition is -0.7%.

`CCOC(=O)C(CC)/C(C)=N/NC(=O)c1ccc([N+](=O)[O-])cc1` (stereo not drawn): under setting [1], the inhibition is 2.15%.

Consider `C=C1CCN([C@H](C(=O)NCc2ccco2)C(C)C)S(=O)(=O)c2ccccc21`, for which, under setting [1], the inhibition is 11%.

As to `COc1ccc(NC(=O)N2CCCC2C(=O)Nc2ccc(C)cc2)cc1` (stereo not drawn), the inhibition under setting [1] is -3.34%.

In the case of `CC(=O)c1cccc(NC(=O)N2CCCC2C(=O)Nc2cc(C)ccc2C)c1` (stereo not drawn), the inhibition under setting [1] was -1.28%.

With `CC1(C)CC(=O)C2=C(C1)N=C1SCCC(=O)N1C2c1cccc([N+](=O)[O-])c1` (stereo not drawn), under setting [1], the inhibition is 18%.

In the case of `Cc1ccc(S(=O)(=O)Nc2c(C)n(C)n(-c3ccccc3)c2=O)cc1C(=O)NCc1ccccn1`, the inhibition is, setting by setting: (at 30 µM, active compounds read high) 28.8% (active); (at 100 µM (top of the series)) 42.4%.

`Cc1c(NC(=O)c2ccccc2NS(=O)(=O)c2ccc(Br)cc2)c(=O)n(-c2ccccc2)n1C`: under setting [1], the inhibition was 24.5% (active).

Regarding `Cc1c(NC(=O)c2ccccc2NS(=O)(=O)c2ccc(F)cc2)c(=O)n(-c2ccccc2)n1C`, under setting [1], the inhibition is 20.1%.

For the compound `Cc1c(NS(=O)(=O)c2cccc(C(=O)NCc3ccncc3)c2)c(=O)n(-c2ccccc2)n1C`, the inhibition under setting [1] is -2.28%.

As to `Cc1c(NS(=O)(=O)c2ccc(C(=O)NCc3ccccc3)cc2)c(=O)n(-c2ccccc2)n1C`, the inhibition under setting [1] was 0.49%.

On to `CC(=O)Nc1ccc(S(=O)(=O)Nc2c(C)n(C)n(-c3ccccc3)c2=O)cc1`, for which, under setting [1], the inhibition is 0.31%.

As to `CC1=C(CCN2CCN(C(C)C)C(CCO)C2)C(C)(C)CCC1` (stereo not drawn), under setting [1], the inhibition was 2.23%.

For `CCn1c(Cn2nnc(-c3ccccc3)n2)nnc1SCC(=O)Nc1cccc(C(C)=O)c1`, the inhibition under setting [1] was 0.07%.

For the compound `COc1ccc(/C=N/NC(=O)c2cc(Br)ccc2O)cc1Cn1cc(Cl)cn1`, the inhibition under setting [1] was 0.18%.

With `O=c1[nH][nH]c(-c2ccccc2)c1C=Nc1ccc(C(F)(F)F)cc1`, under setting [1], the inhibition was 2.58%.

Turning to `CC1=C(C#N)c2nc(N)c(C#N)c(C)c2/C1=C\c1ccc(C)cc1`, the inhibition under setting [1] was 6.97%.

For the compound `CC1=C(C#N)c2nc(N)c(C#N)c(C)c2/C1=C\c1ccc(OCC(=O)O)c(Cl)c1`, the inhibition under setting [1] was 11.5%.

Consider `COC(=O)c1ccc(/C=C/c2ccc3cccc(OC)c3n2)cc1`, for which the inhibition under setting [1] was 20.2%.

With `CSc1ccc(/C=C/c2ccc3cccc(O)c3n2)cc1`, the inhibition under setting [1] was 8.1%.

As to `O=C(COc1ccc(F)cc1)N(c1ccccn1)C1CCCCC1`, under setting [1], the inhibition is 2.11%.

Take `COc1ccc(N2C(=O)C3CCCN3C2c2cccc(OC)c2OC)cc1` (stereo not drawn): the inhibition under setting [1] is 3.05%.

`CCN(CC)CC(O)Cn1c(-c2ccccc2Cl)nc2ccccc21` (stereo not drawn): the inhibition under setting [1] is 3.4%.

Regarding `Cc1ccc(CN2CCN(/N=C/c3ccc(C(F)(F)F)cc3)CC2)cc1`, the inhibition under setting [1] is 5.42%.

On to `C#CCCOC(=O)N1C2=NC(C(=O)OC)=C(C(=O)OC)[C@@H]3N(Cc4ccccc4)c4ccccc4[C@]23C[C@H]1C(=O)OC`, for which the inhibition under setting [1] was 8.52%.

Consider `C#CCCOC(=O)N1C2=NC(C(=O)OC)=C(C(=O)OC)[C@@H]3N(C)c4ccccc4[C@]23C[C@H]1C(=O)OC`, for which, under setting [1], the inhibition is 3.66%.

For the compound `COC(C[C@H](O)CC(=O)[C@H](C)OCc1ccccc1)OC`, under setting [1], the inhibition was 1.19%.

In the case of `COC(=O)c1sc2nc(-c3ccccc3)c3c(c2c1N)CCCC3`, the inhibition under setting [1] is 0.85%.

Turning to `COc1ccc(CN(C)C(=S)Nc2ccc(OC(F)F)cc2)cc1`, under setting [1], the inhibition was -1.27%.

Take `O=C1CCCc2nc3nc4ccccc4n3cc21`: the inhibition under setting [1] is -2.88%.

Regarding `CCOc1ccc(-n2c(=S)sc3c(=O)[nH]c(SCC(=O)NC(C)CC)nc32)cc1` (stereo not drawn), the inhibition under setting [1] is 11.5%.

With `CCOc1ccc(-n2c(=S)sc3c(=O)[nH]c(SCC(=O)NCc4ccco4)nc32)cc1`, the inhibition by setting is: (at 30 µM, active compounds read high) 29.8% (active); (at 100 µM (top of the series)) 46.1%.

On to `CCOc1ccc2c(c1)c1nnc(SCC(=O)N3CCC(C)CC3)nc1n2C`, for which the inhibition under setting [1] is 7.57%.

As to `CCOC(=O)CC(=O)CSc1nc2c(sc(=S)n2-c2ccccc2)c(=O)[nH]1`, the inhibition under setting [1] was 21.4%.

Consider `CC1CCN(C(=O)CSc2nc(N)cc(N)n2)CC1`, for which the inhibition under setting [1] was -2.52%.

Take `CCOc1ccc(-n2c(=S)sc3c(=O)[nH]c(SCC(=O)NCC4CCCO4)nc32)cc1` (stereo not drawn): under setting [1], the inhibition is 18.3%.

`CCOC(=O)CSc1nc2c(sc(=S)n2-c2ccccc2)c(=O)[nH]1`: the inhibition under setting [1] was 7.91%.

For `CCN(CC)C(=O)CSc1nc2c(sc(=S)n2-c2ccccc2)c(=O)[nH]1`, the inhibition under setting [1] was 5.01%.

Regarding `CCOC(=O)CSc1nc2c(sc(=S)n2-c2ccc(OCC)cc2)c(=O)[nH]1`, the inhibition under setting [1] is 13.9%.

For `CCCc1ccc(OCC(=O)NNC(=O)c2cccnc2)cc1`, under setting [1], the inhibition was -2.33%.

As for `Cc1cc(C(F)(F)F)nc(Nc2nc(C)c3ccccc3n2)n1`, under setting [1], the inhibition is 10.9%.

For `COc1cc2ccc(=O)oc2cc1OCC(O)C(C)(C)O` (stereo not drawn), the inhibition under setting [1] is 14.1%.

For `COc1cccc(/C=N/Nc2nc3ccccc3n3cnnc23)c1`, the inhibition under setting [1] was 0.89%.

With `CCOC(=O)c1cc(-c2ccccc2)n(CCC(=O)N2CCN(c3ccc(OC)cc3)CC2)c1C`, under setting [1], the inhibition was 5.67%.

For the compound `Cc1cc(C)n(/N=C/c2c[nH]c3ccccc23)c(=O)c1C#N`, the inhibition under setting [1] was 5.27%.

`CCc1ccc(NC(=O)CSc2nc3ccsc3c(=O)n2CCCCCC(=O)O)cc1`: under setting [1], the inhibition was -11.3%.

Take `COc1cc(NC(C)=O)ccc1-c1cc2ccccc2oc1=O`: under setting [1], the inhibition is 4%.

`COc1ccc(NC(=O)C2CCC(=O)N2)cc1` (stereo not drawn): the inhibition under setting [1] is 3.48%.

For `COc1ccc(C(C(=O)NC(C)(C)C)N(C(=O)CNC(=O)c2cccs2)c2ccc(C)cc2)cc1OC` (stereo not drawn), the inhibition under setting [1] was -2.96%.

On to `O=C(COC(=O)c1ccc(Cl)nc1)Nc1ccc(S(=O)(=O)N2CCCC2)cc1`, for which the inhibition under setting [1] was 9.72%.

In the case of `Nc1ccc(C23CC4CC(CC(C4)C2)C3)cc1`, the inhibition under setting [1] is 1.15%.

For `CC(=O)c1cnc2c(-c3ccc(Cl)cc3)cnn2c1C`, the inhibition under setting [1] was -0.05%.

`CCOC(=O)c1cnc2c(-c3ccc(Cl)cc3)cnn2c1C`: the inhibition under setting [1] was -12.2%.

On to `CC(C)(C)C(=O)NC(=S)Nc1ccc(F)cc1`, for which, under setting [1], the inhibition was 4.15%.

As for `O=c1cc(-c2ccc(F)cc2F)[nH]c2ccccc12`, the inhibition under setting [1] was -3.62%.

Consider `O=c1cc(CSc2nnc(COc3ccccc3Cl)o2)nc2sccn12`, for which the inhibition under setting [1] was 25.3% (active).

For `O=c1cc(CSc2nc3cc(Cl)ccc3o2)nc2sccn12`, under setting [1], the inhibition was 4.21%.

Consider `O=c1cc(CN2CCN(S(=O)(=O)c3ccc4ccccc4c3)CC2)nc2sccn12`, for which the inhibition under setting [1] was -6.82%.

`CC(C)NC(=O)CSc1nnc(COc2ccccc2Cl)o1`: the inhibition under setting [1] is 8.56%.

Regarding `O=c1cc(CSc2ccc(S(=O)(=O)N3CCCCC3)cn2)nc2sccn12`, the inhibition under setting [1] is 24.1% (active).

With `O=c1cc(CN2CCN(S(=O)(=O)c3ccccc3)CC2)nc2sccn12`, the inhibition under setting [1] is -0.76%.
